# Test results from the OligoGym collection.
# Target: CPNE5
# Experiment: pooled miR-30 sensor sort-seq; sequence = guide strand
# Settings: shRNA
# Further: reference of the scale not given here.
row,Sequence,sensor-assay potency score (higher = more potent)
1,TTCTTGTCCAGCTTGTTGGCAC,-0.22
2,TAATCCACAATGAACTTGCGCA,-0.151
3,TAGTGCTGGATGATCTCTCCGA,0.148
4,TTGTCGATGACTTCGGTGCGCC,-0.869
5,TTGCATCGTACTGAGTTCGAGA,-0.62
6,TAGATCAAAACGGAGGTTCTGC,-0.116
7,TTCTTCATTTTCTTTTTCGGGT,-0.414
8,TTGTCCAGGAGGTTCCTGCAGG,-0.916

# Target: CRB1
# Experiment: as above
# Settings: shRNA
row,Sequence,sensor-assay potency score (higher = more potent)
1,TTCATTGACGTCTTCTTCGCAG,0.387
2,TTTGAGAAATTGCTCTTCCTGA,-0.258
3,TTCAAATCCTTGAAGCACCGGC,0.589
4,TTGAAGAACATTCATTGACGTC,-0.696
5,TTGAGGTCGATCTCACACTGGG,-0.294
6,TTACATCTTGGATACAGCCTTT,-0.193
7,TATTATTACATTTGCATCCCTT,-0.226
8,TTGGCTTTCACACCAATCCTTT,-1.07
9,ATAAATATCTGTATTATCCTTC,0.756
10,TTTATATTGTCAATAGCTCTGT,0.0403
11,TGTCTGAACAAGAACAATCATT,-1.04
12,TTATATTGTCAATAGCTCTGTC,0.532

# Target: CRB3
# Experiment: as above
# Settings: shRNA
row,Sequence,sensor-assay potency score (higher = more potent)
1,TTTGAAGTACCTTCTTCCCTGC,0.11
2,ATAGCAGTGATGGCTTCTGGAC,-1.45
3,TTCTCATTTGCAGAAGTGGTCT,-0.965
4,TTGCAGAAGTGGTCTGTATTTG,-1.49
5,ATGAAGGCAAAACAGTGCTATT,-1.64
6,TCCGTCTGCCGCTTCTCCCGAA,-1.23
7,TGGGAGAACTGCTCCTCGCTAC,-1.03
8,TTGCCATCGGAGCTGGAGCTGG,-1.68
9,AAGACCACGATGATAGCAGTGA,-0.0143
10,TATTCTCATTTGCAGAAGTGGT,-1.61
11,TGGACGCAGGTTGCCATCGGAG,-1.88
12,TGCTCCTCGCTACTGGGCCGGT,-1.75

# Target: CREB5
# Experiment: as above
# Settings: shRNA
row,Sequence,sensor-assay potency score (higher = more potent)
1,TACACTTCTACAAGAAAGCTGT,0.523
2,TTACTTGTAAGTTTATTGCTGC,0.486
3,TTGAACAATGTAATCTGTGTAG,-0.458
4,TTAACAGGCAACAACCACCAGA,-0.508
5,TTGAACTGAGCTATTTTTCTGG,0.269
6,TATGTGTTAACAACAACTGTTT,-0.672
7,TAGAACATTGTATTTGAACTGA,-0.137
8,TTAAGTATAGCTTAGCTGCTGC,-0.267
